Screens as filed in PubChem.
aSyn yeast inh: alpha-synuclein toxicity inhibition in yeast | Yeast expressing alpha-synuclein, growth rescue, BacTiter-Glo, 24 h | Potency, µM (highest dose often 46.1 µM), actives largely listed as activators | actives 0.14% (n = 370,000); further: nearly all actives have a fitted effect of over 65% in size
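Galactose-induced alpha-syn yeast (OD600=0.02, raffinose-pregrown) + pinned cpd, 24 hr, 30 deg C; growth by BacTiter-Glo luminescence. Growth restoration scores as activation.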
FUS yeast rescue: rescues growth of FUS-expressing yeast | S. cerevisiae FUS-expressing, growth rescue, OD600, 24 h | Potency, µM (highest dose often 76.6 µM), actives largely listed as activators | actives 0.24% (n = 390,000) | AID 1347120; further: nearly all actives have a fitted effect of over 55% in size
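Read-out: OD at 600 nm after 24hr at 30C, reporting rescue of FUS-induced yeast toxicity. Cells at OD 0.005 in galactose (2%) minimal medium; compounds tested in a dilution series; CP55940 titration from 92uM final as control.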
Abeta rescue: restores growth of yeast expressing A-beta42 peptide; actives 0.063% (n = 410,000); yeast expressing A-beta42, growth rescue, OD600, 48 h; response scale: 0% DMSO, 100% iron-clioquinol control; AID 1347071; Potency, µM (top dose mostly 46.1 µM), most hits filed as activators; further: nearly all actives have a fitted effect of over 55% in size
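Yeast A-beta toxicity model in growth medium with pinned compounds, 48 h at 30 C; growth read as absorbance at 600 nm. Normalized to FeCl3/clioquinol equimolar mix (positive) and DMSO (negative).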
TDP-43 yeast inh: inhibitors of TDP-43 toxicity in yeast; actives 1.8% (n = 410,000); Potency, µM (titrated, usually from 46.1 µM), usual class: activators; TDP-43 expressing yeast growth rescue, BacTiter-Glo, 24 h; further: nearly all actives have a fitted effect of over 50% in size
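Yeast expressing TDP-43 (pregrown in raffinose, seeded at OD600=0.02 in galactose medium) exposed to compounds 24 hr at 30 deg C. Growth read by BacTiter-Glo luminescence; rescue of toxicity appears as increased signal.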
Each line names hits and unclear results; the compound was inactive in the other large screens. Compounds with a hit are over-represented: about 2.1% of the library has one in this group of screens. The call rests on the fitted dose curve; in most records, active means well fitted curve in the direction sought with a large enough effect; inconclusive means small, poorly fitted or top-dose-only effect, or another doubt; inactive means no such curve, though single readings can be large; an effect the other way counts as inactive or inconclusive.

O=[N+]([O-])c1ccc(CNc2cccc(Cl)c2)s1	aSyn yeast inh inconclusive, TDP-43 yeast inh 17.8µM
Cc1ccc(C(C[N+](=O)[O-])c2c(N)n(C)c(=O)n(C)c2=O)cc1 (stereo not given)	aSyn yeast inh inconclusive, TDP-43 yeast inh inconclusive
COc1ccc(/C=N/Nc2cc(C)nc(-n3nc(C)cc3C)n2)cc1	aSyn yeast inh inconclusive, TDP-43 yeast inh 20µM
Cc1nnc(SCc2ccc(Cl)cc2)c2cc3occc3n12	FUS yeast rescue inconclusive (no result: aSyn yeast inh)
O=C(COCc1ccccc1)N1CC[C@H]2[C@H](CCCN2Cc2ccccc2)C1	none (no result: aSyn yeast inh, Abeta rescue, TDP-43 yeast inh)
CC(c1c[nH]c2ccccc12)c1c[nH]c2ccc(Br)cc12 (stereo not given)	none (no result: aSyn yeast inh, Abeta rescue, TDP-43 yeast inh)
Cc1ccc(C)n1NC(=O)c1ccc(O)cc1	none
CC1CCCCN1c1ncnc(N)c1[N+](=O)[O-] (stereo not given)	none
COc1cc2c(cc1[N+](=O)[O-])-c1ccc([N+](=O)[O-])cc1C2=NO	TDP-43 yeast inh 10µM
CN(c1ccccc1)c1nc2ccsc2c(=O)s1	TDP-43 yeast inh 14.1µM
CCCC[C@@H]1Cc2[nH][nH]c(=O)c2[C@H](c2cccc3ccccc23)O1	TDP-43 yeast inh 11.2µM
Nc1cc([N+](=O)[O-])ccc1OCc1ccccc1	TDP-43 yeast inh inconclusive (no result: FUS yeast rescue)
CCCCCn1c(=O)c2ccccc2n2c(=S)[nH]nc12	TDP-43 yeast inh 11µM
CCOC(=O)c1cnc2ccc(OCC)cc2c1N1CCN(C)CC1	none
C/C(=N\Nc1nc2c(s1)CCCC2)c1ccccc1	FUS yeast rescue inconclusive, TDP-43 yeast inh 20µM
Cc1ccc2c(CC(=O)NNC(=O)c3ccccc3O)coc2c1	FUS yeast rescue 35µM
Cc1cccc(C(=O)O/N=C2\CCCc3ccccc32)c1	TDP-43 yeast inh 11µM
CN(C)c1ccc(/C=C/c2ccnc3ccccc23)cc1Br	none (no result: FUS yeast rescue, Abeta rescue, TDP-43 yeast inh)
O=[N+]([O-])c1cccc(-c2ccc(SCc3cccnc3)nn2)c1	TDP-43 yeast inh 16µM
COc1ccc(C(C)=O)cc1CC1(C)C(=O)Nc2ccc(OC(F)(F)F)cc21 (stereo not given)	FUS yeast rescue inconclusive
COc1cc(C(Nc2ccc3c(c2)OCO3)C(=O)NC2CCCCC2)cc(OC)c1OC (stereo not given)	FUS yeast rescue 18µM
CCOC(=O)c1cc(OC(=O)c2ccccc2)n(-c2ccccc2)n1	none
O=C(c1ccc(N2C(=O)c3ccccc3C2=O)cc1)N1CCN(S(=O)(=O)c2ccccc2F)CC1	FUS yeast rescue 28.2µM, TDP-43 yeast inh inconclusive
Fc1ccc(CSc2nnc(-c3cccnc3)o2)cc1	TDP-43 yeast inh inconclusive
Cc1ccc(CNC(=O)COc2cc(O)c3c(c2)OC(C)(C)CC3=O)cc1	FUS yeast rescue inconclusive, TDP-43 yeast inh 13µM
CC(C)CCNC(=O)c1ccc(Cn2c(=O)c3cccn3c3cccnc32)cc1	none (no result: aSyn yeast inh)
O=C(Nc1ccc(C(F)(F)F)cc1Cl)c1ccc(Cn2cc(Br)cn2)o1	TDP-43 yeast inh inconclusive
COc1ccc(NC(=O)C(=O)NCCc2csc(-c3ccc(Cl)cc3)n2)cc1	none (no result: aSyn yeast inh)
CC12CCC(=O)C=C1CCC1C2C(O)CC2(C)C(c3csc(N)n3)CCC12 (stereo not given)	FUS yeast rescue inconclusive
COc1ccc(Cn2c(=S)[nH]c3ccccc32)cc1	Abeta rescue 11µM
c1ccc(Cn2c(SCc3nc4ccccc4s3)nnc2-c2ccco2)cc1	FUS yeast rescue inconclusive, TDP-43 yeast inh 14µM
Cc1ccc(S(=O)(=O)N2CCN(c3nc(-c4cncn4C)nc4ccccc34)CC2)cc1	none (no result: FUS yeast rescue, Abeta rescue, TDP-43 yeast inh)
COc1ccc(NC(=O)c2cn(-c3ccccc3)nc2-c2cc3ccccc3o2)cc1	none
CCOC(=O)C1C[C@@H](O)C=CC1=O (stereo not given in full)	none (no result: aSyn yeast inh, Abeta rescue, TDP-43 yeast inh)
O=C(NCc1cccs1)c1cccc2c(-c3cccnc3)coc12	TDP-43 yeast inh 18µM
CC(=O)c1ccc(NC(=O)c2ccc([N+](=O)[O-])o2)cc1	TDP-43 yeast inh 15.8µM
CC1(C(=O)NS(=O)(=O)c2ccccc2Cl)CCN1C(=O)C1(c2ccc(Cl)cc2)CCC1 (stereo not given)	TDP-43 yeast inh 12.6µM
O=C(c1cc(-c2cccs2)on1)N1CCN(c2ccccc2)CC1	TDP-43 yeast inh 11µM
CC(O)(c1ccccc1)c1nc(-c2ccc(F)c(Cl)c2)cs1 (stereo not given)	none
CC(C)(C)Cc1c(-c2cccc(Cl)c2)nc2ccc(Cl)cn12	none
Cc1c(C(=O)NCc2cccc(Cl)c2)sc2nc3n(c(=O)c12)CCCC3	TDP-43 yeast inh 22.4µM (no result: aSyn yeast inh)
COc1ccc(-c2coc3c(C(=O)Nc4ccc(OC)nc4)cccc23)c(C)c1	TDP-43 yeast inh 35µM
O=C(O)c1ccc(N/N=C/C(Br)=C/c2ccccc2)cc1	TDP-43 yeast inh 11µM
